Bioassay records as filed in PubChem BioAssay.
Sampled rows, rich in hits. Any-hit rate of the full collection: about 19%.
HT1080NT lethal: kills 2HG-producing HT-1080-NT fibrosarcoma cells | HT-1080-NT fibrosarcoma viability, CellTiter-Glo ATP luminescence, 48 h | Potency, µM (titrated, usually from 46.1 µM), hits mostly cytotoxic | 360,000 compounds, 1.6% hits;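 also: NT is the 2HG producing partner of a matched IDH1 knockdown line; nearly all actives have a fitted effect of over 55% in size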
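750 cells/well, RPMI + 5% FBS; 2 h settle, compound pin-transfer, 48 h at 37 degrees C. CellTiter-Glo 10 min RT, luminescence. Normalized to DMSO and media-only wells.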
ELG1 DNA repair: blocks ELG1-dependent DNA repair in HEK293T cells | HEK293T ELG1-luciferase reporter, luminescence, 16 h; DNA damage induced by 5-fluorouridine | Potency, µM (highest dose often 46.1 µM), usual class: inhibitors | 330,000 compounds, 2.3% hits | AID 504467; also: nearly all actives have a fitted effect of over 55% in size
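Quantitative HTS, concentration-response format. 2,000 cells/well co-treated with 5-fluorouridine and compound, 16 hr in 5% CO2 at 37 °C; ONE-Glo luminescence read after 30 min.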
DT40 TDP1 CPT: growth inhibition of DT40 Tdp1-/-;hTDP1 cells with camptothecin (screen for TDP1 inhibitors) | 420,000 compounds, 12% hits | chicken DT40 Tdp1-/-;hTDP1 cells + 20 nM CPT, ATP luminescence, 48 h | Potency, µM (top dose mostly 46.2 µM), most hits filed as inhibitors | AID 686979; also: nearly all actives have a fitted effect of over 55% in size
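Chicken DT40 Tdp1-/- cells complemented with human TDP1, 400 cells/well, exposed to compounds plus 20 nM camptothecin for at least 48 h at 37 C; viability read as ATP content by CellTiter-Glo luminescence.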
IL-1B inflam inh: inhibitors of inflammasome signaling (IL-1 beta secretion). activity change, % at 57.5 µM. AID 743279. THP-1 LPS/ATP IL-1B secretion, AlphaLISA, 16 h; hits give low values. 360,000 compounds, 4.7% hits; in the data active = activity change below about -50%; inconclusive = mostly about -30% to -49%
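Secreted IL-1B measured by AlphaLISA bead assay after 16 h compound exposure of THP-1 cells; compounds (final up to 57.5 uM) added 1 h before LPS (250 ng/mL) and ATP (1.25 mM) stimulation; lower signal means less secretion.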
HT1080 IDH1KD tx: HT-1080 IDH1 knockdown cell toxicity (counter line); HT-1080 IDH1 knockdown viability, ATP luminescence, 48 h; Potency, µM (titrated, usually from 46.1 µM), most hits filed as cytotoxic; 360,000 compounds, 2% hits; AID 686971
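Using the IDH1-knockdown HT-1080 line run in the same batch and compound series as the NT line, viability after 48 h at 37 °C was determined by CellTiter-Glo luminescence and expressed as % activity.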
DT40 TDP1 no CPT: qHTS for Inhibitors of human tyrosyl-DNA phosphodiesterase 1 (TDP1): qHTS in cells in absence of CPT | AID 686978, 2013 | DT40 Tdp1-/- hTDP1 cells, no CPT, ATP luminescence, 48 h | 420,000 compounds, 15% hits | Potency, µM (doses to about 46.2 µM), hits mostly inhibitors; also: nearly all actives have a fitted effect of over 55% in size
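Chicken DT40 Tdp1-/- cells stably complemented with human TDP1 were seeded at 400 cells/well with DMSO in place of 20 nM camptothecin. After compound pinning, cells grew at least 48 hr at 37 °C; viability read by CellTiter-Glo luminescence.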
A number is an active result; - = inactive; ? = inconclusive; . = not tested or not shown; ! = not confirmed by another sample; [ ] = remark or other dose. Unless noted, calls follow the shape of the dose curve; as a rule, active = well fitted curve in the direction sought with a large enough effect; inconclusive = small, poorly fitted or top-dose-only effect, or another doubt; inactive = no such curve, though single readings can be large; an effect the other way counts as inactive or inconclusive.

SMILES | HT1080NT lethal | ELG1 DNA repair | DT40 TDP1 CPT | IL-1B inflam inh | HT1080 IDH1KD tx | DT40 TDP1 no CPT
CCNc1nnc(CCn2nc(C)c(Br)c2C)s1 | - | ? | - | - | - | -
COc1ccc(C2=NC(C)(C)Cc3cc(OC)c(OC)cc32)cc1 | - | - | - | - | - | ?
O=C(c1ccc(C23CC4CC(CC(C4)C2)C3)o1)N1CCOCC1 | - | - | ? | - | ? | 23.1µM
COc1ccccc1-c1cc2c(c(OC)c1)OCCN(CCC(C)c1ccc(C)o1)C2 (stereo not drawn) | . | . | -[9.04 µM] | . | . | -
CN1CCN(C2=Nc3ccccc3Cc3ccccc32)CC1 | . | . | - | . | . | ?
O=C1C=C(c2ccc3[nH]ccc3c2)C[C@@H](c2ccc(Cl)cc2)C1 | ? | ? | ? | - | ? | ?
CCNc1nc(N)c(C(=C(C#N)C#N)c2ccccc2)s1 | - | - | ? | -75 | - | ?
C=CCn1c2ccccc2c2nnc(SCCN3CCCCC3)nc21 | - | - | - | - | - | 18µM
O=C(Nc1cccs1)Nc1c(F)c(F)c(F)c(F)c1F | - | - | 20.6µM | - | - | 16.4µM
Cc1ccc(S(=O)(=O)N(C)C)cc1NC(=O)c1cc(S(=O)(=O)N2CCCCC2)ccc1N1CCOCC1 | - | 10µM | ? | - | - | 12µM
CCCCn1c(N)c(N(CCC(C)C)C(=O)c2ccc(-c3ccc([N+](=O)[O-])cc3)o2)c(=O)[nH]c1=O | - | - | ? | - | - | ?
COc1ccc(COC(=O)Nc2cc3c(C(F)(F)F)nn(C)c3s2)cc1 | - | - | - | - | ? | -
CSc1ccc(CN2CCC2(C)C(=O)Nc2ccc3c(c2)OCO3)cc1 (stereo not drawn) | - | . | 29.1µM | - | - | ?
Cc1[nH]c2ccccc2c1CN1CCC(Cc2ccccc2)CC1 | ? | ? | 2.59µM | -85.1 | 23.1µM | 2.59µM
COc1cc(NC(=O)COn2nnc3ccc(S(C)(=O)=O)cc32)cc(OC)c1 | - | - | - | - | - | -
O=C(COn1nnc2ccc(S(=O)(=O)N3CCOCC3)cc21)Nc1c(F)c(F)c(F)c(F)c1F | - | ? | - | - | - | ?
COc1ccc(-c2nn3c(=O)cc(CN4CCN(C(=O)Nc5cc(C)ccc5C)CC4)nc3s2)cc1 | . | . | - | . | . | ?
Cc1nn(C)c(C(=O)Nc2ccc(Br)cc2F)c1Br | - | - | - | - | - | -
CCOC(=O)CCC1(C(=O)OC)C(=O)CCCCCC=C1C(=O)OC (stereo not drawn) | - | . | - | -51 | - | -
Cc1ccc(C(=O)N2CCN(c3ncccn3)CC2)cc1S(=O)(=O)N1CCCCC1 | - | - | - | - | - | -
O=C(CN(c1ccccc1)S(=O)(=O)c1ccccc1)NCCSc1ccccn1 | - | - | - | - | - | -
Cc1ccc2c(c1)c(C)c(C)n2CC(O)CN1CCCCC1C (stereo not drawn) | - | - | ? | . | - | ?
CN(CCOc1ccc(Cl)c(Cl)c1)Cc1ccccc1 | - | - | ? | - | - | -
NS(=O)(=O)c1cc2c(cc1Cl)NC(c1ccccc1OCC(=O)O)NS2(=O)=O (stereo not drawn) | - | - | - | - | - | ?
COc1ccc(Cl)cc1NC(=O)CN1CCC(n2nnc3cc(C)ccc32)CC1 | - | 20.6µM | ? | - | ? | 23.1µM
SMILES | HT1080NT lethal | ELG1 DNA repair | DT40 TDP1 CPT | IL-1B inflam inh | HT1080 IDH1KD tx | DT40 TDP1 no CPT
Cc1noc(C)c1C(=O)N1CCN(c2ccc(OCc3ccccc3)cc2)CC1 | - | - | 14.6µM | - | - | 16.4µM
Cc1ccc2c(=O)cc(C(=O)NCc3ccccc3)oc2c1 | . | . | - | . | . | -
CC1(C)CC(=O)c2c(O)cc(OCC(=O)N3CCN(c4ccc(F)cc4)CC3)cc2O1 | - | ? | ? | -55 | - | ?
Cc1ccc(/C=N/Nc2ncc(Cl)cc2Cl)s1 | 6.3µM | ? | ? | - | 7.1µM | ?
CCNc1ncc2nc(-c3ccc(OC)cc3)c(=O)n(-c3ccc(OC)cc3)c2n1 | . | . | ? | . | . | 0.033µM
O=C(Nc1ccc(Cl)c(Cl)c1)Nc1cc(S(=O)(=O)N2CCOCC2)ccc1N1CCCC1 | - | ? | ? | -60 | ? | 18µM
[O-]C1=N[N+](=C(c2ccccc2)c2ccccc2)C1 | - | . | - | - | - | -
O=C(c1ccncc1)N1CCC[C@@]2(CCN(Cc3cc(C(F)(F)F)cc(C(F)(F)F)c3)C2)C1 | . | . | - | . | . | ?
CC1(Oc2cccc(F)c2)CCN(Cc2ccc3ccccc3c2)C1 (stereo not drawn) | ? | . | ? | - | - | ?
Cc1ccc(SCC(=O)Nc2cccc(-c3nnc(-c4ccco4)o3)c2)cc1 | - | ? | 18µM | - | - | ?
COc1ccc(-c2nc(-c3cccs3)c(-c3cccs3)[nH]2)cc1OC | - | 20.6µM | ? | ? | ? | 16.4µM
COc1cc(NC(=O)CCN2CCN(C/C=C/c3ccccc3)CC2)cc(OC)c1 | - | ? | ? | - | - | 21µM
Cc1ccc(CC(=O)NC2CCSC2=O)cc1 (stereo not drawn) | - | - | - | - | - | -
CCOc1ccc2c(c1)C(C)=CC(C)(C)N2 | - | - | 13µM! | - | - | ?
Cc1cc2c(c(=O)o1)C(c1cccs1)C(C#N)=C(N)O2 (stereo not drawn) | - | - | 23µM | -63 | - | 18µM
COc1ccc(CC(C)N2CCN(c3cccc(C(F)(F)F)c3)CC2)cc1OC (stereo not drawn) | ? | ? | ? | - | ? | 25.9µM
COc1ccc(N(CC(=O)NCc2ccccc2Cl)S(=O)(=O)c2c(C)noc2C)cc1 | - | - | - | - | - | -
CCn1c(=S)sc2c(=O)n(CC(=O)Nc3ccc(Cl)cc3)c(C)nc21 | - | - | ? | - | - | -
COCCCNc1nc2nonc2nc1N1CCN(Cc2cccc(C)c2)CC1 | - | - | ? | - | - | ?
CC(=O)c1cc2c(cc1NC(=O)Cc1c(C)noc1C)OCO2 | - | ? | ? | - | - | -
N#Cc1cccc(NC(=O)Nc2cccs2)c1 | - | - | ? | - | - | 16.4µM
Cc1ccc(C)c(-c2ccc(=O)n(Cc3c(F)cccc3Cl)n2)c1 | - | ? | ? | - | - | ?
CCOC(=O)c1c(C)[nH]c(C)c1S(=O)(=O)NCC(=O)NCc1ccc(C)cc1 | . | . | - | . | . | -
NS(=O)(=O)c1ccc(NC(=O)/C(=C/c2ccncc2)NC(=O)c2ccccc2)cc1 | - | - | - | - | - | -
Cc1ccc(SCc2[nH]nc3c2C(c2ccc(C)o2)C(C#N)=C(N)O3)cc1 (stereo not drawn) | - | - | 16µM | - | ? | 16µM
